{"source": "PubChem BioAssay AID463212", "about": "(Sanford-Burnham Center for Chemical Genomics, 2010)", "note": "About 4,400 (1.3%) of roughly 330,000 compounds were called active. Only a selection was taken, and actives are over-represented in it overall. Unmarked numbers belong to inactive results.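 The calls were made as follows: active = growth inhibition of the mutant yeast at or above 50%; inactive = the rest.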"}
{"assay": "growth inhibitors of tim23-1 mutant yeast, primary screen, luminescence, uHTS (AID 463212);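 also: temperature-sensitive mutant grown at 25 °C; plate controls were DMSO-treated mutant yeast for no effect and medium wells lacking yeast for full effect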", "settings": "S. cerevisiae tim23-1 growth, BacTiter-Glo luminescence, 24 h; at 20 µM; stronger effect = higher value"}
{"smiles": "O=C(COC(=O)Cc1ccc(Br)cc1)Nc1c(F)c(F)c(F)c(F)c1F", "inhibition": "5.57%"}
{"smiles": "COc1cc(NC(=O)c2cccs2)ccc1NC(=O)c1ccccc1Cl", "inhibition": "55.3% (active)"}
{"smiles": "COc1ccc(/C(N)=N/OC(=O)Oc2ccccc2)cc1", "inhibition": "14.8%"}
{"smiles": "COc1cccc(C2=CC(=O)C[C@H](c3ccc(OC)c(OC)c3)C2)c1", "inhibition": "29%"}
{"smiles": "CC/C(=N\\NC(=S)NC(C)C)c1ccc(OC(F)F)cc1", "inhibition": "30.3%"}
{"smiles": "S=C(NCCCc1ccccc1)Nc1ccc(Br)cc1", "inhibition": "62.8% (active)"}
{"smiles": "CC[C@]12c3[nH]c4ccc(Cl)cc4c3CCN1C(=O)[C@@H](CC(=O)NCCN1CCOCC1)C[C@@H]2C(=O)N1CCN(C(=O)C2CC2)CC1", "inhibition": "24.7%"}
{"smiles": "CCOC(=O)C1CCCN(S(=O)(=O)c2ccc(-n3cnnn3)c(C)c2)C1", "note": "(stereo not drawn)", "inhibition": "2.62%"}
{"smiles": "CC(C)OC(=O)Cn1nc(C(F)(F)F)c2c1CCCC2", "inhibition": "-5.77%"}
{"smiles": "NS(=O)(=O)c1ccc(CCNC(=O)NC2CCCCC2)cc1", "inhibition": "8.17%"}
{"smiles": "COc1ccc(-c2cc(C3CCN(c4ncccc4[N+](=O)[O-])CC3)[nH]n2)cc1", "inhibition": "57.6% (active)"}
{"smiles": "Oc1c(Cl)cc(Cl)cc1/C=N/c1ncn[nH]1", "inhibition": "31.4%"}
{"smiles": "COc1ccc(-c2nc3cnccn3c2NC2CCCCC2)cc1-c1cccc(Cl)c1", "inhibition": "21.6%"}
{"smiles": "O=C(O)c1ccc(S(=O)(=O)N2CCC(Cc3ccccc3)CC2)cc1", "inhibition": "-3.54%"}
{"smiles": "COc1ccc2nc3n(c(=O)c2c1)-c1cc(C)ccc1C(=O)NC3Cc1ccc(O)cc1", "note": "(stereo not drawn)", "inhibition": "-6.13%"}
{"smiles": "Cc1ccc(NC(=O)CSc2cccc3cccnc23)c(C)c1", "inhibition": "19.5%"}
{"smiles": "O=C(Nc1ccccc1N1CCOCC1)c1ccncc1", "inhibition": "-8.11%"}
{"smiles": "CC(=NCc1ccc2c(c1)OCO2)C1=C(O)c2ccccc2C1=O", "inhibition": "51.6% (active)"}
{"smiles": "COc1ccc(CNC(=O)/C(C#N)=C/c2cccc(OC)c2OC)cc1", "inhibition": "71.3% (active)"}
{"smiles": "Cc1ccc(Cl)c(OCC(=O)N2CCc3ccccc3C2)c1", "inhibition": "35.1%"}
{"smiles": "COC(=O)c1cn(C)c2ccc(S(=O)(=O)N3CC(C)CC(C)C3)cc2c1=O", "note": "(stereo not drawn)", "inhibition": "17.1%"}
{"smiles": "CCCNC(=O)Nc1ccccc1C(=O)Nc1ccc(OC)cc1", "inhibition": "11%"}
{"smiles": "CC(=O)N1CCOc2ccc(S(=O)(=O)N3CCN(c4cccc(C(F)(F)F)c4)CC3)cc21", "inhibition": "36.1%"}
{"smiles": "COc1ccc(CNc2ncnc3ccccc23)cc1", "inhibition": "-0.028%"}
{"smiles": "COc1ccc(CNC(=O)CCn2cccc2)cc1", "inhibition": "6.47%"}
{"smiles": "Cc1cccc(OP(=O)(Nc2c(C)n(C)n(-c3ccccc3)c2=O)Oc2cccc(C)c2)c1", "inhibition": "20.4%"}
{"smiles": "C/C(=N\\NC(=S)NCc1ccccc1)C1CCCCC1", "inhibition": "22.7%"}
{"smiles": "CC(=O)c1ccccc1NC(=O)C1CC(=O)N(c2ccc3c(c2)OCCO3)C1", "note": "(stereo not drawn)", "inhibition": "14.1%"}
{"smiles": "COc1cccc(NC(=O)CN(C)C(=O)CSCc2nc3scc(-c4cccs4)c3c(=O)[nH]2)c1", "inhibition": "4.94%"}
{"smiles": "CCCCCCCN=C(C)c1ccccc1O", "inhibition": "5.76%"}
{"smiles": "Cc1ccc(N2C(=O)CC(Sc3ncn[nH]3)C2=O)cc1", "note": "(stereo not drawn)", "inhibition": "-0.146%"}
{"smiles": "O=C(COC(=O)c1ccc(Cl)nc1)NCc1ccc2c(c1)OCO2", "inhibition": "6.05%"}
{"smiles": "CCOC(=O)N1CCN(C(=O)c2cn(C)c3ccc(S(=O)(=O)N(CC)CC)cc3c2=O)CC1", "inhibition": "2.29%"}
{"smiles": "CN(Cc1ccccc1)C(=O)COC(=O)c1ccccc1Nc1ccccc1", "inhibition": "42%"}
{"smiles": "CC(=O)Nc1cccc(C(=O)OCC(=O)c2ccc3c(c2)OCO3)c1", "inhibition": "2.44%"}
{"smiles": "N/C(Cc1ccc([N+](=O)[O-])cc1)=N\\OC(=O)COc1ccc2ccccc2c1", "inhibition": "60.5% (active)"}
{"smiles": "C/C(=N\\NC(=O)c1ccc(NS(=O)(=O)c2cccs2)cc1)c1ccc2ccccc2c1", "inhibition": "10.6%"}
{"smiles": "CSc1ccccc1NC(=O)COC(=O)CCCOc1ccc(C)cc1", "inhibition": "-1.47%"}
